This is a sample that favours compounds with a hit; in the whole collection about 6.8% have one here.
PINK1 modulator: changes PINK1 expression. Potency, µM (doses to about 76.6 µM), inactives show top-dose activation (PINK1 increase), hits mostly activators. PINK1 immunofluorescence, high-content cytometry, 24 h. actives 0.2% (n = 410,000); active = well fitted activation curve with a large enough effect; inconclusive = small, poorly fitted or top-dose-only effect; cell line not stated here; note: % of control where 0% means no effect; nearly all actives have a fitted effect of over 65% in size
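Cells are seeded, rested 12 hours, then given compound at five concentrations or DMSO for 24 hours. After fixation, blocking and antibody staining, PINK1 amount and mitochondrial localization are scored; CCCP serves as control.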
MCF10A rereplic: DNA re-replication induction in MCF 10a cells; Potency, µM (top dose mostly 46.1 µM), for the others: at the highest dose activity, positive = re-replication, hits mostly activators; MCF 10A DNA re-replication, Hoechst nuclear intensity, 48 h; actives 2.9% (n = 350,000); AID 624296; note: % of control where 0% means no effect; nearly all actives have a fitted effect of over 50% in size
KB-3-1 tox: kills parental KB-3-1 adenocarcinoma cells. Potency, µM (titrated, usually from 46.1 µM), actives largely listed as cytotoxic. KB-3-1 viability, CellTiter-Glo ATP luminescence, 72 h. actives 1.4% (n = 400,000); note: % is set by controls: 0 for no effect and ±100 for the full control effect; nearly all actives have a fitted effect of over 60% in size
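Luminescent ATP read-out (CellTiter-Glo) measures survival of drug-naive KB-3-1 cells after 72 h compound exposure at 37 °C. Titration series was screened from lowest to highest concentration, with DMSO vehicle plates as background controls.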
SW480 rerep: DNA re-replication induction in SW480 cells | AID 624297 | Potency, µM (highest dose often 46.1 µM), for the others: at the top dose re-replication activation, usual class: activators | actives 1.8% (n = 340,000) | SW480 DNA re-replication, Hoechst DNA content imaging, 48 h; note: % of control where 0% means no effect; nearly all actives have a fitted effect of over 55% in size
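Readout is total intensity of Hoechst-stained nuclei, excited at 405 nm and collected at 500-530 nm. Compound treatment lasted 48 hr at 37 C in 5% CO2 before staining.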
KB-V1 MDR tox: KB-V1 MDR subline cytotoxicity; KB-V1 MDR cells viability, CellTiter-Glo, 72 h; Potency, µM (top dose mostly 46.1 µM), usual class: cytotoxic; actives 3.4% (n = 400,000); AID 1347076; note: % is set by controls: 0 for no effect and ±100 for the full control effect; nearly all actives have a fitted effect of over 60% in size
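Compound-treated KB-V1 multidrug-resistant cells, 72 h, 37 degrees C; viability by CellTiter-Glo. Fitted qHTS curves give the values.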
TSG101-PTAP inh: blocks PTAP/TSG101 interaction to inhibit HIV-1 budding; Fluorescence polarization, FITC-PTAP peptide / Tsg101 binding; AID 493005; 340,000 tested, under 10 active; Potency, µM (highest dose often 115 µM), inactives show top-dose activity change, negative = inhibition, actives largely listed as inhibitors; active = well fitted inhibition curve with a large enough effect in the main read-out, with a control signal flat, not every such curve was filed as active; inconclusive = small, poorly fitted or top-dose-only effect, or effect the other way, or a change in a side signal; inactive = no such curve, though single readings can be large or run the other way; note: % of control where 0% means no effect
Target sequence (Q99816 whole entry, looked up): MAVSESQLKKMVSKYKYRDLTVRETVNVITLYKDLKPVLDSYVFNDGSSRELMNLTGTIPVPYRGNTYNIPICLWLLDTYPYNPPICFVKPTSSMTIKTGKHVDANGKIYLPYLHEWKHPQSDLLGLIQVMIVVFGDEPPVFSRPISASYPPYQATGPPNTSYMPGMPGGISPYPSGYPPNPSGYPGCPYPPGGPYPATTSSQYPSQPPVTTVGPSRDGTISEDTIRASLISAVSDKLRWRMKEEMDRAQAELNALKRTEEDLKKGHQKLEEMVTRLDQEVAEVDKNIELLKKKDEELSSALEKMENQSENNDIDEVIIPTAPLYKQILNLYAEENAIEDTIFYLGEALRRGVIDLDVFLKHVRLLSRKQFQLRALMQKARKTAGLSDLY
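Compounds were pin-transferred onto Tsg101 binding domain (10 uM final) in HEPES pH 7.5 buffer, then FITC-PTAP peptide was added at 50 nM final. After 20 min at RT, polarization reported peptide displacement across a qHTS concentration series.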
Active calls of the source: *; [ ] = another dose, or the depositor's remark. Unless noted, calls come from the whole dose curve; as a rule, active = well fitted curve in the direction sought with a large enough effect; inconclusive = small, poorly fitted or top-dose-only effect, or another doubt; inactive = no such curve, though single readings can be large; an effect the other way counts as inactive or inconclusive. Potency is the fitted concentration of half-maximal effect.

For N#CC1=C(SCC(=O)c2ccccc2)NC2=C(C(=O)CCC2)C1c1ccco1 (stereo not given) the results were PINK1 modulator 6%, MCF10A rereplic 8.9µM*, KB-3-1 tox 18µM*, SW480 rerep 15µM*, KB-V1 MDR tox inconclusive and TSG101-PTAP inh -5%.
CN(C)c1ccc(-c2cc(O)c3ncccc3c2)cc1 was read as PINK1 modulator 6%, MCF10A rereplic -17%, KB-3-1 tox inactive, SW480 rerep inconclusive, KB-V1 MDR tox inactive and TSG101-PTAP inh -11%.
For Cc1cc(F)ccc1Nc1nc2ccc(Cl)cc2n2cnnc12 the results were PINK1 modulator 0%.
CCOC(=O)N1CCN(c2cc(N)c([N+](=O)[O-])cc2F)CC1 was read as PINK1 modulator -8%[38.3 µM], MCF10A rereplic -1%, KB-3-1 tox inactive, SW480 rerep -12%, KB-V1 MDR tox 23µM* and TSG101-PTAP inh -5%.
For CCN1CCN(S(=O)(=O)c2ccc3c4c(cccc24)C(=O)N3CC)CC1 the results were PINK1 modulator 2%, MCF10A rereplic inconclusive, KB-3-1 tox inactive, SW480 rerep 29%, KB-V1 MDR tox inconclusive and TSG101-PTAP inh 3%.
S=C(Nc1ccc(Oc2ccc(NC(=S)NC3CCCCC3)cc2)cc1)NC1CCCCC1 was read as PINK1 modulator 0%, MCF10A rereplic -5%, KB-3-1 tox inconclusive, SW480 rerep -3%, KB-V1 MDR tox 16µM* and TSG101-PTAP inh -4%.
For Brc1ccccc1-c1nnc(CSc2nncn2-c2ccccc2)o1 the results were PINK1 modulator inconclusive, MCF10A rereplic 9%, KB-3-1 tox inactive, SW480 rerep 2%, KB-V1 MDR tox inactive and TSG101-PTAP inh -4%.
CC1=C(C(=O)OCc2ccccc2)C(c2ccc(N3CCOCC3)cc2)NC(=O)N1 (stereo not given) was read as PINK1 modulator 3%, MCF10A rereplic inconclusive, KB-3-1 tox inactive, SW480 rerep -5%, KB-V1 MDR tox inconclusive and TSG101-PTAP inh -3%.
For ClCc1nc2ccccc2c2ccccc12 the results were PINK1 modulator 6%, MCF10A rereplic inconclusive, KB-3-1 tox inconclusive, SW480 rerep 18µM*, KB-V1 MDR tox inconclusive and TSG101-PTAP inh -1%.
`CCCCCCCCCCCCCCCCCC(=O)OCC(O)CO` (stereo not given) gave MCF10A rereplic 11% and SW480 rerep 1%.
`COC(=O)c1c(NC(NC(=O)C(C)C)C(Cl)(Cl)Cl)sc2c1CCC2` (stereo not given) gave PINK1 modulator 29%, MCF10A rereplic inconclusive, KB-3-1 tox inactive, SW480 rerep 14%, KB-V1 MDR tox inactive and TSG101-PTAP inh -3%.
For Cc1cc[n+](CC(=O)c2ccc(NC(=O)c3ccccc3)cc2)c2ccccc12 the results were PINK1 modulator 12%, MCF10A rereplic inconclusive, KB-3-1 tox 10µM*, SW480 rerep 29%, KB-V1 MDR tox inactive and TSG101-PTAP inh -3%.
For COc1cccc(C2(CC(=O)N3CCN(c4ccccn4)CC3)CC(=O)N(C3CCCC3)C2=O)c1 (stereo not given) the results were PINK1 modulator -1%.
Screening Cc1oc2c(C)c3oc(=O)c(CC(=O)N4CCCCC4)c(C)c3cc2c1C returned PINK1 modulator 1%.
C=C(Cl)COc1ccc2c(CCCC)cc(=O)oc2c1 was read as PINK1 modulator 1%, MCF10A rereplic 24%, KB-3-1 tox inactive, SW480 rerep 13%, KB-V1 MDR tox inactive and TSG101-PTAP inh 0%.
Screening C=CCn1c(=O)c(C(=O)Nc2cccnc2)c(O)c2ccccc21 returned PINK1 modulator 21%, MCF10A rereplic inconclusive, KB-3-1 tox inactive, SW480 rerep 2%, KB-V1 MDR tox inconclusive and TSG101-PTAP inh -5%.
For COC(=O)c1c(NC(=O)CC2SC(N)=NC2=O)sc2c1CCC(C(C)(C)C)C2 (stereo not given) the results were PINK1 modulator -3%, MCF10A rereplic 23µM*, KB-3-1 tox inactive, SW480 rerep 24%, KB-V1 MDR tox inactive and TSG101-PTAP inh -2%.
For Cc1ccc(O)c(NC(=S)NC(=O)c2ccc(-c3ccc(Cl)cc3)o2)c1 the results were PINK1 modulator -2%, MCF10A rereplic 6.5µM*, KB-3-1 tox inactive, SW480 rerep 26%, KB-V1 MDR tox inactive and TSG101-PTAP inh -7%.
Screening COc1cc(NC(=O)C2=CC(c3ccc(F)cc3)=NS(=O)(=O)N2C)cc(OC)c1OC returned PINK1 modulator 1%, KB-3-1 tox inactive and KB-V1 MDR tox inactive.
Screening Cc1cc(Cl)ccc1OCC(=O)N1CCCN(C(=O)COc2ccc(Cl)cc2C)CC1 returned PINK1 modulator inconclusive, MCF10A rereplic inconclusive, KB-3-1 tox inconclusive, SW480 rerep -1%, KB-V1 MDR tox 5.8µM* and TSG101-PTAP inh -2%.
O=C(N/N=C/c1ccccn1)c1cc(-c2ccccc2)nc2ccccc12 was read as PINK1 modulator 15%, MCF10A rereplic inconclusive, KB-3-1 tox inactive, SW480 rerep inconclusive, KB-V1 MDR tox inactive and TSG101-PTAP inh 1%.
For Cc1oc(-c2ccc(Cl)cc2)nc1CN1CCCC(C(=O)NCc2ccccn2)C1 (stereo not given) the results were PINK1 modulator 0%, MCF10A rereplic 2%, KB-3-1 tox inactive, SW480 rerep -3%, KB-V1 MDR tox inactive and TSG101-PTAP inh -7%.
For Cc1c(N/N=C(\C#N)C(=O)c2ccc(Cl)cc2)c(=O)n(-c2ccccc2)n1C the results were PINK1 modulator 2%, MCF10A rereplic 2.9µM*, KB-3-1 tox 3.3µM*, SW480 rerep 9.2µM*, KB-V1 MDR tox inactive and TSG101-PTAP inh -1%.
For CCc1ccc(CN2C(=O)CCC2(C)C(=O)NC2CCCC2)cc1 (stereo not given) the results were PINK1 modulator 7%, MCF10A rereplic -9%, KB-3-1 tox inactive, SW480 rerep 2%, KB-V1 MDR tox 21µM* and TSG101-PTAP inh -2%.
For COc1ccc(S(=O)(=O)N2CCCCC2)cc1NC(=O)CSc1ncnc2ccccc12 the results were PINK1 modulator 1%, MCF10A rereplic 18%, KB-3-1 tox inactive, SW480 rerep 21%, KB-V1 MDR tox 21µM* and TSG101-PTAP inh 0%.
Screening CCC(C)NC(=O)CCc1c(C)nc2c(c(C)nn2-c2ccc(C)cc2)c1C (stereo not given) returned PINK1 modulator 1%.
Screening COc1cccc2c1C(=O)/C(=C/c1ccc(N(C)C)cc1)C2 returned PINK1 modulator 4%, KB-3-1 tox inactive and KB-V1 MDR tox inactive.
C=CCn1c(SCc2csc(C)n2)nc2sc3c(c2c1=O)CCC(C)C3 (stereo not given) was read as MCF10A rereplic 21µM*, KB-3-1 tox inactive, SW480 rerep -1%, KB-V1 MDR tox inactive and TSG101-PTAP inh -4%.

Bioassay records: PubChem, National Center for Advancing Translational Sciences (NCATS)
